From PubChem BioAssay (NCATS) come the findings set out here.

Molecules are shown by their SMILES. Results filed as inconclusive are left out. Where a call stands in place of a potency, no number is given. The source made the active and inactive calls. Unless noted, the call rests on the fitted dose curve; in most records, active means well fitted curve in the direction sought with a large enough effect; inconclusive means small, poorly fitted or top-dose-only effect, or another doubt; inactive means no such curve, though single readings can be large; an effect the other way counts as inactive or inconclusive.

Chain of Cytochrome P450 2D6 (Homo sapiens) (P10635 whole entry, looked up): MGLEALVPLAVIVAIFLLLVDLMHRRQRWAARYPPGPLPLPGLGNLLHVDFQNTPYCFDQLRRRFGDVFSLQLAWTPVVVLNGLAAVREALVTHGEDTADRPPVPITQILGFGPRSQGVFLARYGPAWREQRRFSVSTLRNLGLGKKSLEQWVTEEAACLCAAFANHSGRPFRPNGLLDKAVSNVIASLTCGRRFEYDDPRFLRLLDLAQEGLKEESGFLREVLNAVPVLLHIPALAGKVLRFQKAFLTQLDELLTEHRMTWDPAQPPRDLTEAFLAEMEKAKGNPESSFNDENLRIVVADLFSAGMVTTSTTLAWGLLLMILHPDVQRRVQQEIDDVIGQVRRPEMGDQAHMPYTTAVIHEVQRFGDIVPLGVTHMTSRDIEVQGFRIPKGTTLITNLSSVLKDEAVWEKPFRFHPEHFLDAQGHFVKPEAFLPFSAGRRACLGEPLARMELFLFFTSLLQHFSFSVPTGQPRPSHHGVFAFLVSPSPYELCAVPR
Chain of Cytochrome P450 2C9 (Homo sapiens) (P11712 whole entry, looked up): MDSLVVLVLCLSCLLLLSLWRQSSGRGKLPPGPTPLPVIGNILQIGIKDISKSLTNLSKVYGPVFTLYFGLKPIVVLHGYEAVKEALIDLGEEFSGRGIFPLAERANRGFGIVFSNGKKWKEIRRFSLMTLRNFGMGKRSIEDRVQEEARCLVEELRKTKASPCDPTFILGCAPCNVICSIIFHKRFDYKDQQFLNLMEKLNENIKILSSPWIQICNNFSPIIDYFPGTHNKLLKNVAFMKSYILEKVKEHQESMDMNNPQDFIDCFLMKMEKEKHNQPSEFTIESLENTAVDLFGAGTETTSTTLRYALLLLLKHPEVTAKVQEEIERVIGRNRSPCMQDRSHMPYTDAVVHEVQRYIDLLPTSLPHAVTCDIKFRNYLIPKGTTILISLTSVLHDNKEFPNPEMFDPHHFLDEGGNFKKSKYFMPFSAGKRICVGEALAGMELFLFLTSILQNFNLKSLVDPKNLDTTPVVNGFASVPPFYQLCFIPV
Chain of Cytochrome P450 3A4 (Homo sapiens) (P08684 whole entry, looked up): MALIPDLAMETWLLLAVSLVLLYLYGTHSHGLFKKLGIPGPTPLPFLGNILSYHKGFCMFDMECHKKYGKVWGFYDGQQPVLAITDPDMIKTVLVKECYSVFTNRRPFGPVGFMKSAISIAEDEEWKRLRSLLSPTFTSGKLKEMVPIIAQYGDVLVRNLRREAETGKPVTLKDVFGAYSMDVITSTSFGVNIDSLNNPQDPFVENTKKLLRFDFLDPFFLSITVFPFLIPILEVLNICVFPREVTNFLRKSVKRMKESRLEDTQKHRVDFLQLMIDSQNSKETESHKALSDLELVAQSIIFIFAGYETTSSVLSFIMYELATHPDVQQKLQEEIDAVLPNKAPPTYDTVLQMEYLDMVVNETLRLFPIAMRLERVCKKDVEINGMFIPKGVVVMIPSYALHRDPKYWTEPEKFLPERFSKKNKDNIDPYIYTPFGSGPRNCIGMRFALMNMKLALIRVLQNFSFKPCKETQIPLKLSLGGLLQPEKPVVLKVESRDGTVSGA
Chain of Cytochrome P450 2C19 (Homo sapiens) (P33261 whole entry, looked up): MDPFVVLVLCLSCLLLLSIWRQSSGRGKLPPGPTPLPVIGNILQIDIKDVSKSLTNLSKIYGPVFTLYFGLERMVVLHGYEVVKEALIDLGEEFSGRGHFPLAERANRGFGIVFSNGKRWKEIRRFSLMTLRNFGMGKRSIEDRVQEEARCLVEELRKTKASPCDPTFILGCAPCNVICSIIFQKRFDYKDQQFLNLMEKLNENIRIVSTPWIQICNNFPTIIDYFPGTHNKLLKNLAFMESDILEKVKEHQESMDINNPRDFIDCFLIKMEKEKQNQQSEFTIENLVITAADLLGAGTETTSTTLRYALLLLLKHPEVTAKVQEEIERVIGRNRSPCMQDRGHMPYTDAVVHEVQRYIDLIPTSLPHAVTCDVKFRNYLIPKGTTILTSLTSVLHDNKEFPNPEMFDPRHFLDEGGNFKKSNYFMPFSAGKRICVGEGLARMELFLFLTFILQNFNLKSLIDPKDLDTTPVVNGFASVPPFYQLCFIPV

The target in the first assay is 3',5'-cyclic-AMP phosphodiesterase 4B (Homo sapiens) (UniProt Q07343). The assay is described as follows: qHTS Assay for Inhibitors of PDE-IV (AID 607; active means well fitted activation curve with a large enough effect in the main read-out, with a control signal flat, not every such curve was filed as active). The settings on record: HEK293 ACTOne CNG channel cells, membrane potential fluorescence; series mostly up to 22.9 µM. An outline of the steps: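 Live HEK293 cells with a modified cyclic nucleotide-gated (CNG) channel report intracellular cAMP via membrane-potential dye fluorescence (ex 535/em 590 nm). Endogenous PDE-IV was targeted. Compounds were tested at up to 22.9 uM final; RO 20-1724 100 uM served as control.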
Chain of 3',5'-cyclic-AMP phosphodiesterase 4B (Homo sapiens) (Q07343 whole entry, looked up): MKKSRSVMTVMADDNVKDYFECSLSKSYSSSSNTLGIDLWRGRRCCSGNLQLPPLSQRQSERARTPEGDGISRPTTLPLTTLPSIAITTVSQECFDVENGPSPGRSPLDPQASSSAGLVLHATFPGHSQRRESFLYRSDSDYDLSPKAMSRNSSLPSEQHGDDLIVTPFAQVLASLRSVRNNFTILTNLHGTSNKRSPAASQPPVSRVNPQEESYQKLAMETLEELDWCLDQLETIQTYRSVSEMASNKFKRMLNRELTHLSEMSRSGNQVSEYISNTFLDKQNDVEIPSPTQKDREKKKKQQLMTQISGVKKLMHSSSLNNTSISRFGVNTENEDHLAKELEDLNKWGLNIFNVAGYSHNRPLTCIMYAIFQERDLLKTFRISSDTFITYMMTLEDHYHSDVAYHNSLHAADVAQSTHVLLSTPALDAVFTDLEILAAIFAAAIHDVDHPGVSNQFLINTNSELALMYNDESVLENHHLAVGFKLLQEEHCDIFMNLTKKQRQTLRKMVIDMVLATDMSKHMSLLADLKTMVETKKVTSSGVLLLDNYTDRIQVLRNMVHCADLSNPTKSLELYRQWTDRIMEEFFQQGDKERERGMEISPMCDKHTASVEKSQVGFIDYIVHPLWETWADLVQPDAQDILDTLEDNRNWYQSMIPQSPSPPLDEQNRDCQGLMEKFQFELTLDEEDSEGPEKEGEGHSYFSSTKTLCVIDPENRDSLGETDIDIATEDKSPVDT
Background: qHTS replaces the single test concentration by a dilution series.
Take `COc1ncc2nc(-c3cccs3)c(=O)n(-c3ccccc3)c2n1`: the Potency result was “inactive”. Same read-out and setting: next, `COc1ccc2[nH]cc(CCNc3cc(-c4ccccc4C(F)(F)F)ncn3)c2c1`: “inactive”. Still for that read-out and setting: next, `Cc1nc2cnc(Oc3cccc(Cl)c3)nc2n(CCC#N)c1=O`: “inactive”; `COc1ncc2ncc(=O)n(C)c2n1`: “inactive”; `COc1cccc(-c2nccc(-n3ccnc3)n2)c1`: “inactive”. The same measure, in the same setting: then `CN(C)c1ccc(-c2cc(-n3ccnc3)ncn2)cc1`, with “inactive”.

Another assay has as its target Cytochrome P450 2C9 (Homo sapiens) (UniProt P11712). The assay is described as follows: qHTS Assay for Inhibitors and Substrates of Cytochrome P450 2C9 (AID 883). Further: nearly all actives have a fitted effect of over 60% in size. Further: potency means the concentration at half of the fitted maximal effect. Particulars: recombinant CYP2C9, luciferin-H luminescence, 60 min; series mostly up to 57.1 µM. An outline of the steps: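 CYP2C9 deoxyluciferin hydroxylation, 37C, 60 min with NADPH regeneration; 10nM enzyme, 100uM Luciferin-H (KM). Glo detection reagent stopped reaction; luminescence normalized to sulphaphenazole (57uM) full inhibition.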
In the case of `CN(C)c1ncc2ncc(=O)n(CCC#N)c2n1`, the Potency entry is “inactive”. Still for that read-out and setting: then `COc1ccccc1CCn1c(=O)c(-c2cc(F)cc(F)c2)nc2cncnc21`, with 1.58 µM (active).

With `CNc1nc(-c2ccccc2Cl)nc2ccccc12`, the activity change, negative = inhibition was 75.1% [at 2.29 µM] (inactive).

As to `O=c1c(-c2ccc(F)cc2)nc2cnc(N3CCOCC3)nc2n1C[C@H]1CCCO1`, the Potency result is “inactive”.

The next assay has as its target Cytochrome P450 3A4 (Homo sapiens) (UniProt P08684). The assay is described as follows: qHTS Assay for Inhibitors and Substrates of Cytochrome P450 3A4 (AID 884). Further: nearly all actives have a fitted effect of over 50% in size. Further: potency means the concentration at half of the fitted maximal effect. Particulars: recombinant CYP3A4, Luciferin-PPXE luminescence; series mostly up to 57.1 µM. An outline of the steps:
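20 nM human CYP3A4 with 25 uM Luciferin-PPXE (at KM) in 200 mM KPO4, preincubated 10 min with compound; NADPH regeneration started a 60 min RT reaction. Luciferin detected by luminescence, normalized to 57 uM ketoconazole as full inhibition.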
With `Clc1ccccc1-c1nccc(-n2ccnc2)n1`, the Potency is 1.26 µM (active). Same read-out and setting: then `COc1ccc(-n2c(=O)c(-c3cn(C)c4ccccc34)nc3cnc(OC)nc32)cc1`, with 1.58 µM (active); and `COc1ccccc1CNc1ccnc(-c2ccoc2)n1`, with 2.51 µM (active); and `Cc1ccccc1-c1cncnc1Nc1ccc(F)cc1`, with 0.199 µM (active). Same read-out and setting: next, `COc1ccccc1CCn1c(=O)c(-c2cc(F)cc(F)c2)nc2cncnc21`: 0.398 µM (active). For the molecule `COc1cccc(-c2cc(NCc3cccs3)ncn2)c1`, the Potency was 7.94 µM (active). Same read-out and setting: next, `Cn1c(=O)c(-c2cc(F)cc(F)c2)nc2cnc(Oc3ccccc3)nc21`: “inactive”. Take `Cc1cccc(CNc2ncncc2-c2cccc(C#N)c2)c1`: the Potency was 0.199 µM (active).

In the case of `COc1ccc2[nH]cc(CCNc3cc(-c4ccccc4C(F)(F)F)ncn3)c2c1`, the Potency is 5.01 µM (active). On to `c1ccc2c(-n3ccnc3)nc(-c3ccoc3)nc2c1`, for which the Potency was 0.199 µM (active). On the same count and under the same terms, next, `CN(C)c1ccc(-c2cc(-n3ccnc3)ncn2)cc1`: 0.0631 µM (active).

A further assay shares this target. The assay is described as follows: qHTS Assay for Activators of Cytochrome P450 3A4 (AID 885). Further: nearly all actives have a fitted effect of over 65% in size. The settings on record: recombinant CYP3A4, Luciferin-PPXE luminescence, 60 min; series mostly up to 57.1 µM. An outline of the steps:
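Quantitative HTS format: compounds preincubated with 20nM human CYP3A4 and Luciferin-PPXE substrate at KM, reaction started by NADPH regeneration, stopped after 60 min, luciferase luminescence read 20 min later.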
On to `Clc1ccccc1-c1nccc(-n2ccnc2)n1`, for which the Potency entry was “inactive”. Same read-out and setting: next, `Cc1cccc(CNc2ccnc(-c3ccoc3)n2)c1`: “inactive”; `c1nc(NC2CCNCC2)c2cc(-c3ccc4c(c3)OCO4)ccc2n1`: “inactive”. The same measure, in the same setting: next, `COc1ccc(-n2c(=O)c(-c3cn(C)c4ccccc34)nc3cnc(OC)nc32)cc1`: “inactive”; `COc1ccccc1CNc1ncncc1-c1ccoc1`: “inactive”.

For the molecule `COc1ncc2ncc(=O)n(Cc3cccs3)c2n1`, the Potency result is “inactive”.

For `CC(=O)NCCNc1nc(-c2ccccc2C(F)(F)F)nc2ccccc12`, the Potency result is “inactive”.

For `COc1ccccc1CNc1ccnc(-c2ccoc2)n1`, the Potency result was “inactive”. For `Cc1ccccc1-c1cncnc1Nc1ccc(F)cc1`, the Potency entry is “inactive”. On to `COc1ccc(-n2c(=O)cnc3cnc(Oc4ccccc4)nc32)cc1`, for which the Potency entry is “inactive”. Take `COc1ncc2nc(-c3cccc(C#N)c3)c(=O)n(CCC#N)c2n1`: the Potency entry was “inactive”. Same read-out and setting: then `CN(Cc1ccco1)c1ncnc2ccc(-c3cccc(C#N)c3)cc12`, with “inactive”; and `c1ccc(CNc2ccnc(-c3ccoc3)n2)cc1`, with “inactive”. On to `COc1ncc2nc(-c3cc(F)cc(F)c3)c(=O)n(CCC#N)c2n1`, for which the Potency entry was “inactive”. Still for that read-out and setting: next, `Cc1nc2cnc(Nc3ccccc3)nc2n(C)c1=O`: “inactive”; `COc1ccc(-n2c(=O)c(C)nc3cnc(Oc4ccccc4)nc32)cc1`: “inactive”. Same read-out and setting: next, `COc1ccccc1CCn1c(=O)c(-c2cc(F)cc(F)c2)nc2cncnc21`: “inactive”; `COc1cccc(-c2ccc3ncnc(NC4CCNCC4)c3c2)c1`: “inactive”.

In the case of `COc1cccc(-c2cc(NCc3cccs3)ncn2)c1`, the Potency entry is “inactive”. Same read-out and setting: next, `CNc1nc(-c2ccccc2Cl)nc2ccccc12`: “inactive”.

For the molecule `O=C(O)C1CCN(c2ncnc3ccc(-c4ccccc4C(F)(F)F)cc23)CC1`, the Potency result is “inactive”.

Take `CC(=O)NCCNc1nc(-c2ccccc2Cl)nc2ccccc12`: the Potency result is “inactive”. Same read-out and setting: next, `CN(C)c1ccc(-c2cncnc2NCc2cccs2)cc1`: “inactive”; `Cc1cccc(CNc2ncncc2-c2cccc(C#N)c2)c1`: “inactive”; `COc1ccc(Oc2ncc3nc(-c4ccc(OC)cc4)c(=O)n(Cc4cccs4)c3n2)cc1`: “inactive”. Turning to `Cc1cccc(CNc2ncncc2-c2ccc3c(c2)OCO3)c1`, the Potency entry was “inactive”. Still for that read-out and setting: next, `COc1ccc2[nH]cc(CCNc3cc(-c4ccccc4C(F)(F)F)ncn3)c2c1`: “inactive”.

As to `Cc1nc2cnc(Oc3cccc(Cl)c3)nc2n(CCC#N)c1=O`, the Potency result is “inactive”. On the same count and under the same terms, next, `c1ccc2c(-n3ccnc3)nc(-c3ccoc3)nc2c1`: “inactive”; `COc1cccc(-c2nccc(-n3ccnc3)n2)c1`: “inactive”; `CN(C)c1ccc(-c2cc(-n3ccnc3)ncn2)cc1`: “inactive”.

For a further assay, the target named is Cytochrome P450 2D6 (Homo sapiens) (UniProt P10635). In words: qHTS Assay for Inhibitors and Substrates of Cytochrome P450 2D6 (AID 891). Further: potency means the concentration at half of the fitted maximal effect; nearly all actives have a fitted effect of over 60% in size. The settings on record: recombinant CYP2D6, luciferin-ME EGE luminescence; series mostly up to 57.1 µM. An outline of the steps:
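Human CYP2D6 (5 nM) with 30 uM Luciferin-ME EGE (at Km) in 100 mM KPO4, compound preincubated 10 min, then NADPH regeneration system for 60 min at room temperature. Luciferin read by luminescence; normalized to 1.43 uM quinidine.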
For the molecule `Clc1ccccc1-c1nccc(-n2ccnc2)n1`, the Potency was 7.94 µM (active).

`CC(=O)NCCNc1nc(-c2ccccc2C(F)(F)F)nc2ccccc12`: the Potency was 3.98 µM (active). On the same count and under the same terms, next, `Cc1cccc(CNc2ncncc2-c2ccc3c(c2)OCO3)c1`: 6.31 µM (active).

`COc1cccc(-c2nccc(-n3ccnc3)n2)c1`: the Potency is 7.94 µM (active). `CN(C)c1ccc(-c2cc(-n3ccnc3)ncn2)cc1`: the Potency is 7.94 µM (active).

The target in another assay is Cytochrome P450 2C19 (Homo sapiens) (UniProt P33261). The assay is described as follows: qHTS Assay for Inhibitors and Substrates of Cytochrome P450 2C19 (AID 899). Further: nearly all actives have a fitted effect of over 60% in size. Further: potency means the concentration at half of the fitted maximal effect. The settings on record: recombinant CYP2C19, luciferin-H EGE luminescence; series mostly up to 57.1 µM. An outline of the steps:
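In 50mM KPO4, the reaction held 5nM enzyme and KM-level (10uM) Luciferin-H EGE; it ran 60 min at 37C after NADPH regeneration and a 10 min compound preincubation. Luminescence values were scaled to 57uM ketoconazole as complete inhibition.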
In the case of `Clc1ccccc1-c1nccc(-n2ccnc2)n1`, the Potency was 2.51 µM (active).

As for `COc1ccccc1CNc1ccnc(-c2ccoc2)n1`, the Potency is 7.94 µM (active). For `Cc1ccccc1-c1cncnc1Nc1ccc(F)cc1`, the Potency was 5.01 µM (active). Same read-out and setting: next, `CN(Cc1ccco1)c1cc(-c2ccccc2Cl)ncn1`: 7.94 µM (active); `CN(Cc1ccco1)c1ncnc2ccc(-c3cccc(C#N)c3)cc12`: 6.31 µM (active). Same read-out and setting: then `c1ccc(CNc2ccnc(-c3ccoc3)n2)cc1`, with 3.98 µM (active). The same measure, in the same setting: next, `COc1ccccc1CCn1c(=O)c(-c2cc(F)cc(F)c2)nc2cncnc21`: 1.58 µM (active); `COc1cccc(-c2ccc3ncnc(NC4CCNCC4)c3c2)c1`: 6.31 µM (active). For `CC(=O)NCCNc1nc(-c2ccccc2Cl)nc2ccccc12`, the Potency was 3.98 µM (active). Same read-out and setting: then `CN(C)c1ccc(-c2cncnc2NCc2cccs2)cc1`, with 0.631 µM (active); and `O=c1c(-c2ccc(F)cc2)nc2cnc(N3CCOCC3)nc2n1C[C@H]1CCCO1`, with “inactive”; and `Cc1cccc(CNc2ncncc2-c2cccc(C#N)c2)c1`, with 3.98 µM (active).

With `Cc1cccc(CNc2ncncc2-c2ccc3c(c2)OCO3)c1`, the Potency is 0.501 µM (active). Same read-out and setting: then `N#CCCn1c(=O)cnc2cnc(N3CCOCC3)nc21`, with “inactive”; and `COc1cccc(-c2nccc(-n3ccnc3)n2)c1`, with 2.51 µM (active); and `CN(C)c1ccc(-c2cc(-n3ccnc3)ncn2)cc1`, with 7.94 µM (active).
